# Laboratory results: PubChem BioAssay AID1578 (Sanford-Burnham Center for Chemical Genomics, 2009)
# The campaign covered roughly 290,000 compounds. About 3,000 (1%) were called active. The full list was thinned out, with actives kept by preference. Unmarked numbers belong to inactive results. Cut-off read from the data, not from the text of the source: active = inhibition mostly above about 36% (no sharp cut-off); inactive = mostly below about 34%.
# Assay: inhibition of NOD1-driven NF-kB reporter – cell-based, luminescence, uHTS, primary screen (AID 1578);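 note: HEK-293T reporter cells stimulated with the NOD1 agonist gamma-tri-DAP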
# Conditions: NOD1-driven NF-kB luciferase reporter cells, at 4 µM, hits give high values
row,Compound,inhibition
1,O=C(O)c1cccc(NC(=S)N/N=C/c2ccccn2)c1,68.3% (active)
2,CC(=O)O/N=C(/c1nonc1N)N(C)C,-21.6%
3,O=C(Nc1nc2c(F)cc(F)cc2s1)c1ccco1,-3.5%
4,CCC(C)Oc1cc(-c2ccnc(Nc3cccc(Cl)c3)n2)ccn1 (centres undefined),47% (active)
5,C=CCNC(=S)Nc1ccc(OC(F)F)c(Cl)c1,-16.4%
6,Cc1cc(-c2ccc(C)c(S(=O)(=O)NCc3ccc(Br)cc3)c2)on1,72.5% (active)
7,CCOC(=O)c1[nH]cnc1C(=O)Nc1ccc([N+](=O)[O-])cc1,-7.2%
8,CCCc1nc(SCC(=O)N2CCN(c3ccccc3)CC2)c2c(=O)n(C)c(=O)n(C)c2n1,9%
9,CCCCCCCC(O)CC(CC1CCCCC1)C(=O)NN (centres undefined),-15%
10,N#CN=C(c1ccccc1)c1ccccc1,-20.8%
11,CCN(CC)S(=O)(=O)c1cc([N+](=O)[O-])ccc1NNC(=O)Nc1ccccc1,-23.4%
12,O=C(NC(=S)N1CCN(Cc2ccc3c(c2)OCO3)CC1)c1ccc(Cl)cc1,-3.6%
13,Cc1cc(Br)ccc1OCCCCNCCO,-40.2%
14,Cc1ccc(NC(=O)Cc2ccccc2)c(C)c1,-29.9%
15,Nc1ncnc(N(c2ccccc2)C2CCCCC2)c1[N+](=O)[O-],44.6%
16,CCOC(=O)c1cnc2nc(NCc3ccc(OC)c(OC)c3)[nH]n2c1=O,-26.1%
17,CCOc1ccc(/C=C/c2nc(C#N)c(NCCCN(C)C)o2)cc1,2.8%
18,Cc1ccc(-c2nnn(Cc3nc(N)nc(N4CCOCC4)n3)n2)cc1,5.1%
19,Nc1ccccc1Nc1ccccc1,48.8%
20,Cc1ccc(NC(=S)NNC(=O)c2ccc(N3CCOCC3)c([N+](=O)[O-])c2)cc1C,-2.1%
21,Cc1ccc(OS(=O)(=O)c2c(C)nn(C)c2Cl)c(C)c1,-19.4%
22,CC(C)=CC1C=C(C)C(C)C2C(=O)NNC(=O)C12 (centres undefined),10.4%

row,Compound,inhibition
1,CCCCCc1ccc(-c2ccc(/C=C/C(=O)O)cc2)nc1,-27.7%
2,COc1cc(OC)cc(C(=O)N2CCC3(CC2)NCCc2[nH]cnc23)c1,-20.2%
3,CCCCOc1ccc(/C=C/C(=O)Nc2ccc([N+](=O)[O-])cc2C)cc1,-22.5%
4,CCCN(CCC)C(=O)c1c(NC(=O)CC)sc2c1CCCCC2,50.3% (active)
5,O=C(CCCN1C(=O)/C(=C\c2cccs2)SC1=S)Nc1cc([N+](=O)[O-])ccc1O,26.3%
6,O=C(c1ccc(F)cc1)C(CN1CCOCC1)c1ccccc1 (centres undefined),67.3% (active)
7,CC(=O)Nc1cc2ccccc2oc1=O,-32.2%
8,CC(=O)Nc1nc2c(ccc3ccccc32)s1,-38%
9,CC(C)(C)c1ccc(C(=O)OC/C(O)=C(\C#N)c2nc3ccccc3s2)cc1,92% (active)
10,Cc1ccc2nc(Cl)c(/C=C/C(=O)c3ccco3)cc2c1,-0.1%
11,CC1=C(C(=O)OCc2ccc3c(c2)OCO3)C(c2cccc([N+](=O)[O-])c2)NC(=O)N1 (centres undefined),63.2% (active)
12,CCOC(=O)N1CCN(S(=O)(=O)/C=C/c2ccccc2)CC1,9.2%
13,O=C(NC(=O)c1ccccc1)Nc1ccccn1,64.2% (active)
14,Cc1cc(C)cc(NC(=O)C2C3C=CC(O3)C2C(=O)O)c1 (centres undefined),-15.9%
15,CC1CCN(CCCNC(=O)c2ccc3c(Cl)c4c(nc3c2)CCCC4)CC1,0.2%
16,C=CCNC(=O)c1oc2ccc(S(=O)(=O)N3CCC4(CC3)OCCO4)cc2c1C,-20.9%
17,O=c1cc(-c2c(F)c(F)c(F)c(F)c2F)oc2c(F)c(F)c(F)c(F)c12,98.7% (active)
18,Cc1[nH]n(-c2ncc(-c3ccc(Cl)cc3)s2)c(=O)c1C(c1ccc(Cl)cc1)C(C#N)C#N (centres undefined),67.3% (active)
19,CC(=O)n1cc([C@@H]2C=C(C(=O)NCc3ccccc3)O[C@H](OCc3ccc(CO)cc3)C2)c2ccccc21,-7.1%
20,Cc1cc(C)c2[nH]c(O)c(N=NC(=S)NCC3CCCO3)c2c1 (centres undefined),-5.7%
21,Cc1cc(C)c2c(N)c(C(=O)c3ccccc3)oc2n1,2%
22,COC(=O)Cc1ccc(NC(=O)c2ccc(C)c(C)c2)cc1,-39.1%

row,Compound,inhibition
1,CCCNC(=S)N1CCC(C(=O)c2ccc(F)cc2)CC1,-20.1%
2,CC(NC(=O)c1ccc2ccccc2n1)c1ccccc1 (centres undefined),-34.3%
3,COC(=O)c1cc(OC)c(OC)cc1NC(=O)Cc1ccccc1[N+](=O)[O-],53.2%
4,CC1(C)CC(=O)C=C(Nc2cc(-c3ccccc3)[nH]n2)C1,-25.9%
5,Cc1nc2c(c(=O)n1Cc1ccccc1Cl)c1nc3ccccc3nc1n2Cc1ccco1,17.8%
6,COC(=O)c1ccc(Cl)c(NC(=O)c2cccc([N+](=O)[O-])c2C)c1,-17.4%
7,Cc1ccc(S(=O)(=O)c2c(C)cc(C)[nH]c2=O)cc1,-7.8%
8,N#C/C(=C\c1ccc(OCC(N)=O)cc1)c1ccccc1,-59.4%
9,CSc1ccc(/C=C/C(=O)OCC(=O)N(C)CCC#N)cc1,-23%
10,CC(C)CCNC(=O)c1nn(Cc2ccccc2)c(=O)c2ccccc12,-6.4%
11,Cc1ccccc1-c1cn(-c2ccccc2)c(=S)[nH]1,-24.2%
12,Cc1ccc2c(c1)Oc1ccc([N+](=O)[O-])cc1C(=O)N2,-16.6%
13,COc1ccc(-c2cc3nc(C)cc(C)n3n2)cc1,-76.5%
14,Cc1cc(OCC(=O)NCCN2CCOCC2)cc(C)c1Cl,84.9% (active)
15,COC(=O)c1cc(CNC(=O)c2ccc(N3CCCC3)c([N+](=O)[O-])c2)ccc1OC,-43.2%
16,COc1cccc(CC(=O)n2nc(N)c3cc4ccc(OC)cc4nc32)c1,3.9%
17,Cc1c(C(=O)Nc2ccc3c(c2)OCCO3)sc2nc(-c3ccccc3)cn12,79.1% (active)
18,CCOC(=O)c1c(/N=C/c2cc([N+](=O)[O-])ccc2O)sc(C)c1C,-20.3%
19,CS(=O)(=O)N(Cc1ccc(Cl)cc1)c1ccc(C(=O)NCCC2=CCCCC2)cc1,9.1%
20,CCOC(=O)/C(=C/c1ccc(OC(=O)c2ccccc2)cc1)C(C)=O,-13.5%
